Data published in PubChem BioAssay (NCATS).
Inconclusive results are not listed. A call without a number means that no potency is given here. The source made the active and inactive calls. Calls follow the shape of the dose curve; as a rule, active = well fitted inhibition curve with a large enough effect; inconclusive = small, poorly fitted or top-dose-only effect; inactive = flat fitted curve, though single readings scatter.

Target: Calcium and integrin-binding protein 1 (Homo sapiens) (UniProt Q99828)
Sequence (Q99828 whole entry, looked up): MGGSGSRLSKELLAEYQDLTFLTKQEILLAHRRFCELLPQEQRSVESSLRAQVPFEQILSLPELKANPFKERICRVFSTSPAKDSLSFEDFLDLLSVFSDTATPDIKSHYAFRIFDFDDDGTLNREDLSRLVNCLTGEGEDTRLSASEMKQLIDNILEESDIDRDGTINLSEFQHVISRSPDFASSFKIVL
Assay: Primary qHTS for Identification of Calcium Integrin Binding Protein 1 (CIB1) Competitor (AID 1508620);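 also: GST tagged CIB1 binding a fluorescein labelled alphaIIb integrin peptide tracer; top concentration of the series differs between compounds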
Conditions: CIB1-GST / FITC-alphaIIb peptide fluorescence polarization; series mostly up to 114 µM
Method in brief: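 Fluorescence polarization competition: CIB1-GST (1 uM final) preincubated with compound 15 min at room temperature, then FITC-labeled alphaIIb peptide (100 nM final) added for another 15 min. Polarization read at Ex 480/Em 540.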

Structure (SMILES)	Potency
CCOC(=O)/C=C/c1cc(F)c(S(=O)(=O)N2CCN(S(=O)(=O)c3ccc4c(c3)OCCO4)CC2)cc1F	inactive
COc1ccc(C2=Nn3c(nnc3-c3ccccc3C)SC2)cc1	inactive
Cc1ccc2nc3sc(C(=O)NCCc4cccnc4)cc3cc2c1	inactive
COc1cccc(C)c1NC(=O)C(OC(=O)CNC(=O)c1ccccc1)c1ccccc1 (centres undefined)	inactive
Cc1c(P(=S)(c2ccccc2)c2ccccc2)[n+]2ccccc2n1CCCc1ccccc1	inactive
CCOc1ccc(C(C)CNC(=O)c2cc3sccc3n2Cc2ccccc2)cc1OCC (centres undefined)	inactive
COc1ccc(C2c3c(ncn(CCN4CCOCC4)c3=N)Oc3ccc4ccccc4c32)cc1OC (centres undefined)	inactive
COc1cc(O)c(C(CC(=O)N2CCC(Cc3ccccc3)CC2)c2ccc(C)cc2)c(OC)c1 (centres undefined)	inactive
COc1cccc(NC(=S)N2CCN(c3ccc(C(F)(F)F)cc3[N+](=O)[O-])CC2)n1	inactive
COc1cccc(C2c3c(ncn(-c4ccc(Br)cc4)c3=N)Oc3ccc4ccccc4c32)c1 (centres undefined)	inactive
Cc1cc(-c2nnc3n2CCCCC3)c(C)n1-c1cccc2ccccc12	inactive
CCCCc1ccc(-c2ccc(=O)n(CC(=O)NCCc3ccccc3)n2)cc1	inactive
Cc1cc2c(s1)c1cnn(Cc3ccccc3C)c(=O)c1n2C	inactive
N#Cc1cccc(S(=O)(=O)N2CCN(S(=O)(=O)c3ccc4c(c3)OCCO4)CC2)c1	inactive
Cc1cc(C)nc(NC(=S)N2CCN(c3ccc(Cl)nn3)CC2)c1	inactive
FC(F)(F)c1cc(-c2ccc(CNc3nc(-c4ccncc4)nc4ccccc34)cc2)ccn1	inactive
COc1cccc(C2=Nn3c(nnc3-c3cc(OC)cc(OC)c3)SC2)c1	inactive
CCOC(=O)C1CCN(C(=O)C(C)(C)NC(=O)Nc2cccc(OC)c2)CC1	inactive
COc1cc(Nc2nc(-c3ccncc3)nc3ccccc23)ccc1F	inactive
Cc1nnc(-c2ccccc2)n1CCCn1ccnc1	inactive

Structure (SMILES)	Potency
COc1cc(O)c(C(CC(=O)N2CCC(c3ccccc3)CC2)c2ccc(C)cc2)c(OC)c1 (centres undefined)	inactive
C(#Cc1cccs1)c1cccnc1	inactive
COc1ccccc1C1N=C(Nc2nc3ccccc3o2)NC2=C1C(=O)CCC2 (centres undefined)	inactive
O=C1c2ccccc2C(=O)N1c1ccc2ccccc2n1	inactive
CC(=O)Nc1sc2c(c1C(O)c1nc3ccccc3s1)CCN(C(C)C)C2 (centres undefined)	inactive
CC(=O)Nc1sc2c(c1-c1cnn(C(C)=O)c1)CCNC2	inactive
CSc1ccc(-c2cnc(N3CCC(C(N)=O)CC3)s2)cc1	inactive
COc1ccc(-c2ccc3ncnc(NCC4CCCO4)c3c2)cc1OC (centres undefined)	inactive
Cc1cccc(-c2ccc3ncnc(NCc4cccc(F)c4)c3c2)c1	inactive
O=C1NC(=O)/C(=C/c2ccco2)N1	inactive
CCc1nnc(-c2cnn(C)c2N)n1CCCn1ccnc1	inactive
COc1cccc(CNc2ccc(S(=O)(=O)Nc3ncccn3)cc2)c1O	inactive
COc1cccc(C2C(C#N)=C(NC(=O)CCc3ccccc3)Oc3ccc4ccccc4c32)c1 (centres undefined)	inactive
O=S(=O)(c1ccccc1)N1CCN(c2nc(-c3ccc(Br)cc3)cs2)CC1	inactive
COc1ccc(-c2nc3ccccc3n2Cc2ccccc2)cc1COc1ccc(NC(C)=O)cc1	inactive
O=C(Nc1cccc(C(=O)O)c1)Nc1nnc(-c2ccncc2)s1	inactive
CCOc1ccc(CCNC(=O)C2(c3ccccc3)CC2)cc1OCC	inactive
O=C1N/C(=C\c2ccco2)C(=O)N1Cc1ccccc1	inactive
CC(=O)N1CCN(c2ccc(NCc3cccc(C)c3)cc2)CC1	inactive
